From PubChem BioAssay AID1159580 (chemical genetic matrix, 2015)
In all, about 5,500 compounds went through this assay and about 2,000 (36%) were called active. Roughly 18% stayed inconclusive and do not appear here. No stated cut-off is given here; in the data, active means normalized growth mostly below about 0.91 (no sharp cut-off); inconclusive means no clear call, values can overlap the other calls; inactive means mostly above about 0.92. Some of the results follow.

Assay: chemical genetic growth profiling, strain panel (AID 1159580);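 further: tested at 20 µM; growth read once vehicle control cultures reached saturation at 30 °C; 1 = growth at the plate median or of vehicle wells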
Settings: growth OD

Measured: normalized growth

CC(=O)OC1CC(OC(C)=O)C2(C)C(CC(OC(C)=O)C3(C)C4=CC(=O)OC(=O)C4(C)CCC32)C1(C)C (stereo unspecified)
inactive: S. cerevisiae deletion strains, locus YBR021W, strain FUR4, stronger effect = lower value 1.01 | S. cerevisiae deletion strains, locus YBR229C, strain ROT2, stronger effect = lower value 1 | S. cerevisiae deletion strains, locus YCL029C, strain bik1, stronger effect = lower value 1 | S. cerevisiae deletion strains, locus YDL035C, strain GPR1, stronger effect = lower value 1.01 | S. cerevisiae deletion strains, locus YDL074C, strain BRE1, stronger effect = lower value 1.02 | S. cerevisiae deletion strains, locus YDL101C, strain DUN1, stronger effect = lower value 1.02 | S. cerevisiae deletion strains, locus YDL134C, strain PPH21, stronger effect = lower value 1.02 | S. cerevisiae deletion strains, locus YDL185W, strain tfp1, stronger effect = lower value 1.01 | S. cerevisiae deletion strains, locus YDL192W, strain arf1, stronger effect = lower value 0.982 | S. cerevisiae deletion strains, locus YDR101C, strain arx1, stronger effect = lower value 0.996 | S. cerevisiae deletion strains, locus YDR150W, strain NUM1, stronger effect = lower value 1.01 | S. cerevisiae deletion strains, locus YDR162C, strain NBP2, stronger effect = lower value 1.01 | S. cerevisiae deletion strains, locus YDR318W, strain mcm21, stronger effect = lower value 0.99 | S. cerevisiae deletion strains, locus YDR388W, stronger effect = lower value 1.01 | S. cerevisiae deletion strains, locus YDR502C, strain sam2, stronger effect = lower value 1.02 | S. cerevisiae deletion strains, locus YER110C, stronger effect = lower value 1 | S. cerevisiae deletion strains, locus YER155C, strain BEM2, stronger effect = lower value 0.993 | S. cerevisiae deletion strains, locus YER167W, strain BCK2, stronger effect = lower value 0.995 | S. cerevisiae deletion strains, locus YGL078C, strain dbp3, stronger effect = lower value 1.03 | S. cerevisiae deletion strains, locus YGL086W, strain mad1, stronger effect = lower value 0.998 | S. cerevisiae deletion strains, locus YGL248W, strain PDE1, stronger effect = lower value 1.03 | S. cerevisiae deletion strains, locus YGR078C, strain PAC10, stronger effect = lower value 1.04 | S. cerevisiae deletion strains, locus YGR135W, strain pre9, stronger effect = lower value 1.06 | S. cerevisiae deletion strains, locus YGR252W, strain gcn5, stronger effect = lower value 1.03 | S. cerevisiae deletion strains, locus YHR030C, strain SLT2, stronger effect = lower value 0.999 | S. cerevisiae deletion strains, locus YHR079C, strain IRE1 (second series), stronger effect = lower value 1 | S. cerevisiae deletion strains, locus YHR094C, strain hxt1, stronger effect = lower value 1.01 | S. cerevisiae deletion strains, locus YHR129C, strain ARP1, stronger effect = lower value 1.01 | S. cerevisiae deletion strains, locus YHR200W, strain rpn10, stronger effect = lower value 1.01 | S. cerevisiae deletion strains, locus YIL066C, strain RNR3, stronger effect = lower value 0.99 | S. cerevisiae deletion strains, locus YIL073C, strain SPO22, stronger effect = lower value 1.04 | S. cerevisiae deletion strains, locus YIL125W, strain kgd1, stronger effect = lower value 0.993 | S. cerevisiae deletion strains, locus YIR030C, strain dcg1, stronger effect = lower value 0.999 | S. cerevisiae deletion strains, locus YJL095W, strain BCK1, stronger effect = lower value 1.04 | S. cerevisiae deletion strains, locus YJL134W, strain LCB3, stronger effect = lower value 0.997 | S. cerevisiae deletion strains, locus YJL168C, strain set2, stronger effect = lower value 1 | S. cerevisiae deletion strains, locus YJL187C, strain SWE1 (second series), stronger effect = lower value 1.04 | S. cerevisiae deletion strains, locus YJR043C, strain POL32, stronger effect = lower value 0.99 | S. cerevisiae deletion strains, locus YJR075W, strain HOC1, stronger effect = lower value 1.01 | S. cerevisiae deletion strains, locus YKL009W, strain mrt4, stronger effect = lower value 0.992 | S. cerevisiae deletion strains, locus YKL068W, stronger effect = lower value 1.01 | S. cerevisiae deletion strains, locus YKL085W, strain MDH1 (second series), stronger effect = lower value 0.987 | S. cerevisiae deletion strains, locus YKL085W, strain MDH1, stronger effect = lower value 0.987 | S. cerevisiae deletion strains, locus YKL190W, strain CNB1, stronger effect = lower value 1.01 | S. cerevisiae deletion strains, locus YKR001C, strain vps1, stronger effect = lower value 0.987 | S. cerevisiae deletion strains, locus YLR039C, strain RIC1, stronger effect = lower value 1.02 | S. cerevisiae deletion strains, locus YLR058C, strain SHM2, stronger effect = lower value 1.02 | S. cerevisiae deletion strains, locus YLR102C, strain apc9, stronger effect = lower value 1.01 | S. cerevisiae deletion strains, locus YLR262C, strain YPT6, stronger effect = lower value 0.985 | S. cerevisiae deletion strains, locus YLR268W, strain sec22, stronger effect = lower value 0.981 | S. cerevisiae deletion strains, locus YLR330W, strain CHS5, stronger effect = lower value 1 | S. cerevisiae deletion strains, locus YLR371W, strain rom2, stronger effect = lower value 0.987 | S. cerevisiae deletion strains, locus YLR418C, strain cdc73, stronger effect = lower value 1.03 | S. cerevisiae deletion strains, locus YML016C, strain PPZ1, stronger effect = lower value 1.01 | S. cerevisiae deletion strains, locus YML032C, strain rad52, stronger effect = lower value 1 | S. cerevisiae deletion strains, locus YML124C, strain tub3, stronger effect = lower value 0.998 | S. cerevisiae deletion strains, locus YMR078C, strain ctf18, stronger effect = lower value 1 | S. cerevisiae deletion strains, locus YMR223W, strain ubp8, stronger effect = lower value 1 | S. cerevisiae deletion strains, locus YMR307W, strain GAS1, stronger effect = lower value 0.916 | S. cerevisiae deletion strains, locus YNL067W, strain RPL9B, stronger effect = lower value 1.05 | S. cerevisiae deletion strains, locus YNL233W, strain BNI4, stronger effect = lower value 1.02 | S. cerevisiae deletion strains, locus YNL250W, strain rad50, stronger effect = lower value 1.02 | S. cerevisiae deletion strains, locus YNL271C, strain bni1, stronger effect = lower value 1.01 | S. cerevisiae deletion strains, locus YNL298W, strain CLA4, stronger effect = lower value 1.01 | S. cerevisiae deletion strains, locus YNL307C, strain MCK1, stronger effect = lower value 1.02 | S. cerevisiae deletion strains, locus YNR052C, strain pop2, stronger effect = lower value 1.03 | S. cerevisiae deletion strains, locus YOL006C, strain TOP1, stronger effect = lower value 0.98 | S. cerevisiae deletion strains, locus YOL012C, strain htz1 0.765 | S. cerevisiae deletion strains, locus YOL147C, strain pex11, stronger effect = lower value 1 | S. cerevisiae deletion strains, locus YOR061W, strain CKA2, stronger effect = lower value 0.994 | S. cerevisiae deletion strains, locus YOR069W, strain VPS5, stronger effect = lower value 1.01 | S. cerevisiae deletion strains, locus YOR136W, strain idh2, stronger effect = lower value 1.01 | S. cerevisiae deletion strains, locus YOR144C, strain elg1, stronger effect = lower value 0.996 | S. cerevisiae deletion strains, locus YOR184W, strain ser1, stronger effect = lower value 0.978 | S. cerevisiae deletion strains, locus YOR316C, strain cot1, stronger effect = lower value 1.01 | S. cerevisiae deletion strains, locus YPR119W, strain clb2, stronger effect = lower value 1.01 | S. cerevisiae deletion strains, locus YPR141C, strain kar3, stronger effect = lower value 1.01 | S. cerevisiae deletion strains, locus YPR163C, strain tif3, stronger effect = lower value 1.02 | S. cerevisiae deletion strains, locus YPR167C, strain met16, stronger effect = lower value 1.01 | S. cerevisiae deletion strains, strain wtn01, stronger effect = lower value 0.975 | S. cerevisiae strains, strain wild type, stronger effect = lower value 1
